Compounds with a hit are over-represented: about 2% of the library has one in this group of screens.
A3A deaminase = inhibitors of human APOBEC3A DNA deaminase; 330,000 tested, 0.41% active; inhibition, % at 20 µM; P31941; recombinant A3A, FAM/TAMRA ssDNA deamination fluorescence;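 active = at least 40% inhibition at 20 µM here, with at most 30% in a related deaminase screen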;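 also: plate controls were A3A with DMSO for no effect and wells lacking A3A enzyme for full effect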
Target sequence (P31941 whole entry, looked up): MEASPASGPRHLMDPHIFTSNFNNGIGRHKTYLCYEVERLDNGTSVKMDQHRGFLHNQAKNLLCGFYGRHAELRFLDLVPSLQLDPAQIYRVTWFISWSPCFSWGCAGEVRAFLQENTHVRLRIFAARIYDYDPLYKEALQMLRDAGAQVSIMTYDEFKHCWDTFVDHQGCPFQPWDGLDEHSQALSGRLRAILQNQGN
PfG6PD inh = PfG6PD (Plasmodium falciparum) enzyme inhibition; PfGluPho enzyme, NADPH resazurin-diaphorase fluorescence; inhibition, % at 20 µM; AID 504690; 350,000 tested, 0.78% active;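 active = inhibition reaching at least a set limit at 20 µM in the primary screen, cut at about 59% in these data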;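 also: 0% = DMSO wells with substrate and 100% = DMSO wells lacking glucose-6-phosphate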
GC-B act = GC-B (human) receptor activation; P20594; AID 1920062; 370,000 tested, 0.11% active; activation, % at 10 µM; HEK293-GC-B cells, CNP EC30, cGMP TR-FRET; 0% at EC30 CNP, 100% saturating CNP;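 active = activation at 10 µM reaching about 35% in either raw or pattern-adjusted values, limit read from the data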
GC-A act = GC-A (human) enzyme activation | P16066 | HEK293 GC-A cells, cGMP TR-FRET, EC30 ANP; 0% at EC30 ANP, 100% saturating ANP | activation, % at 10 µM | 370,000 tested, 0.14% active; in the data active = activation above about 40%
Neddyl block = cullin neddylation inhibition. P61081+Q13564. TR-FRET cullin neddylation, biochemical. inhibition, % at 25 µM. 360,000 tested, 0.58% active. AID 651699; in the data active = inhibition above about 36%
APOBEC3G inh = inhibitors of human APOBEC3G DNA deaminase | Q9HC16 | recombinant A3G, ssDNA deamination FAM/TAMRA fluorescence | inhibition, % at 20 µM | 330,000 tested, 0.28% active;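 active = inhibition of at least 40% at 20 µM, with no more than 30% in the related APOBEC3A deaminase screen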;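 also: plate controls were DMSO wells with A3G for no effect and wells lacking A3G enzyme for full effect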
PfG6PD confirm = confirmation of Plasmodium falciparum G6PD inhibitors. shares compounds with PfG6PD inh. recombinant PfGluPho, NADPH-diaphorase-resazurin fluorescence. inhibition, % at 20 µM. 2,400 tested, 34% active;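 active = inhibition of at least 50% at 20 µM in any single replicate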;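 also: 0% = DMSO with substrate and 100% = DMSO lacking glucose-6-phosphate substrate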
Diaph ctr 10uM = inhibits diaphorase or oxidizes, flagging false PfG6PD hits. 820 tested, 39% active. shares compounds with PfG6PD inh. diaphorase-coupled resazurin reduction, fluorescence, NADPH 10 uM. inhibition, % at 20 µM. AID 504862;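 active = average inhibition reaching 50% or more with the compound at 20 µM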;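 also: resorufin red fluorescence formed as diaphorase reduces resazurin using NADPH; 0% = DMSO with enzyme and 100% = DMSO without enzyme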
Diaphorase 30uM = inhibits diaphorase or oxidizes, flagging false PfG6PD hits. Diaphorase/resazurin coupled assay, resorufin fluorescence, 30 uM NADPH. AID 504863. 820 tested, 29% active. shares compounds with PfG6PD inh. inhibition, % at 20 µM;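 active = inhibition averaging 50% or more, tested at 20 µM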;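 also: 0% = DMSO with enzyme and 100% = DMSO wells lacking diaphorase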
* hit, by the source's call; nt = not tested or not shown; ! = not active in a repeat.

SMILES	A3A deaminase	PfG6PD inh	GC-B act	GC-A act	Neddyl block	APOBEC3G inh	PfG6PD confirm	others
COc1ccc2ccccc2c1C=Nn1c(-c2n[nH]c3c2CCC3)n[nH]c1=S	nt	nt	-7	-3	nt	nt	nt
C=CS(=O)(=O)c1c2cc(OC)ccc2nc2ccc(OC)cc12	nt	69*	-6	17	nt	nt	20
COc1cc2c(cc1OC)C(=O)C(Br)CC2 (stereo unspecified)	nt	112*	nt	nt	6	nt	106*	Diaph ctr 10uM=101*;Diaphorase 30uM=98*
COc1ccc(C(C#N)=C2C=CC(=NO)C=C2)cc1	-1	61*	-13	-7	-14	16	-10
CC1=NOC(=O)/C1=C\c1ccc(-c2cccc(Cl)c2)o1	5	72*	nt	nt	-5	9	11
CCC(C)[C@H](NC(=O)OC(C)(C)C)C(=O)N[C@@H](Cc1ccccc1)C(=O)OC (stereo partly specified)	nt	nt	-4	-5	nt	nt	nt
CCn1c(SCC(=O)Nc2ccc(F)cc2)nnc1-c1cnccn1	0	87*	0	-2	3	-4	36
Nc1nonc1-n1nnc(C(=O)N/N=C/c2cccc(F)c2)c1-c1ccc2c(c1)OCO2	-3	106*	-3	0	18	-3	85*	Diaph ctr 10uM=75*;Diaphorase 30uM=65*
CSc1ccccc1NC(=O)c1ccccc1	3	-8	0	1	10	4	nt
COc1ccc(C(=O)c2coc(-c3ccccc3C(=O)O)c2C(=O)O)cc1	0	-14	1	0	-12	0	nt
COc1cc2c(cc1OC)CN(C(=O)CCNC(=O)c1ccc(Br)cc1)CC2	1	-5	-3	-6	3	-5	nt
Cc1ccc(-c2csc(NC(=O)c3ccc(F)cc3)c2C(=O)O)cc1	-5	88*	-5	0	33	-5	44
CCC(=O)N1CCc2cc(Br)c(S(=O)(=O)N3CCC(C(=O)NCCCOC(C)C)CC3)cc21	nt	nt	-3	-3	nt	nt	nt
COc1cccc(OCCn2cc(C(=O)c3ccco3)c3ccccc32)c1	0	6	-5	1	-47	-3	nt
Cc1ccc2c(c1)C1CS(=O)(=O)N(C3CCCC3)C(=O)N1C2 (stereo unspecified)	nt	nt	-3	0	nt	nt	nt
Nc1c(C(=O)OCC2CCCO2)c2nc3ccccc3nc2n1C1CCCC1 (stereo unspecified)	0	49	2	4	nt	-5	20
COc1ccc2c(c1)CN1C(=O)N(Cc3ccc(F)cc3)S(=O)(=O)CC21 (stereo unspecified)	nt	nt	4	0	nt	nt	nt
O=C1c2c(O)ccc(O)c2C(=O)c2c(NCCNCCO)ccc(NCCNCCO)c21	100	62*!	-40	-28	-31	91	11
CCC(C)NC(=O)C1CCN(S(=O)(=O)c2ccc3[nH]c(=O)oc3c2)CC1 (stereo unspecified)	nt	nt	-2	3	nt	nt	nt
Cc1ccc(C(=O)c2coc3c2C(=O)C(=O)c2ccccc2-3)cc1	-10	110*	-7	7	-30	3	110*	Diaph ctr 10uM=93*;Diaphorase 30uM=100*
COC(=O)c1sc(-c2ccc(Cl)cc2)cc1NC(=O)c1ccccc1C(=O)O	-2	-26	-11	24	-11	-3	nt
CCOC(=O)c1sc(N)c(C(=O)Nc2ccccc2)c1C	-5	64*	-3	6	-14	26	15
Cc1ccc(NC(=O)c2cccc3c2-c2ccccc2C3=O)c(C)c1	nt	nt	-1	-2	nt	nt	nt
CCC(C)n1nnc2c(=O)oc3ccccc3c21 (stereo unspecified)	1	6	-1	3	-2	-2	nt

Screening results: PubChem, Sanford-Burnham Center for Chemical Genomics
